# Laboratory results as given in the supplement of paper PMC8728848.
# This excerpt belongs to a sample that is enriched for the strongest signals.
# B1: GSL-I (Griffonia simplicifolia) (protein)
# chain: FNLPNFWSDVKDNIIFQGDANTTAGTLQLCKTNQYGNPLQYRAGRALYSDPVQLWDNKTGSVASFYTEFTFFLKITGDGPADGLAFFLAPPDSDVKDAGAYLGLFNKSTATQPSKNQVVAVEFDTWKNTDFPEPSYRHIGINVNSIVSVATKRWEDSDIFSGKIATARISYDGSAKILTVVLSYPDGADYILSHSVDLSKNLPNPIRVGISASTGANQFLTVYVLSWRFSSALQSTSVNAAMGPEIIRTVV
# How the values were obtained:
# Experiment in all cases: glycan array binding signal (z-score within array); higher = stronger binding
# Conditions in all cases: glycan notation: IUPAC condensed, linker removed
# [1] = target: Fuc(a1-2)Gal(b1-3)GalNAc(a1-3)[Fuc(a1-2)]Gal(b1-4)GlcNAc
# Summary of the method: (§1)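 The Consortium for Functional Glycomics database supplied 3228 glycan arrays, of which those lacking an available protein sequence were dropped. The binding signal, a within-array Z-score, was averaged across arrays of the same protein sequence and across linkers. Negative scores can be read as non-binding.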
# [2] = target: Fuc(a1-2)Gal(b1-4)Fuc(a1-3)]GlcNAc(b1-2)Man(a1-3)[Fuc(a1-2)Gal(b1-4)[Fuc(a1-3)]GlcNAc(b1-2)Man(a1-6)]Man(b1-4)GlcNAc(b1-4)GlcNAc
# Summary of the method: as §1
# [3] = target: Fuc(a1-2)Gal6S(b1-4)Glc6S
# Summary of the method: as §1
# [4] = target: Fuc(a1-2)[GalNAc(a1-4)]Gal(b1-4)GlcNAc
# Summary of the method: as §1
# [5] = target: Fuc(a1-3)[Gal(b1-4)]Glc6S
# Summary of the method: as §1
# [6] = target: Fuc(a1-3)[Gal(b1-4)]GlcNAc(b1-2)Man(a1-3)[Fuc(a1-3)[Gal(b1-4)]GlcNAc(b1-2)Man(a1-6)]Man(b1-4)GlcNAc(b1-4)GlcNAc
# Summary of the method: as §1
# [7] = target: Fuc(a1-3)[Gal(b1-4)]GlcNAc(b1-3)Gal(b1-4)[Fuc(a1-3)]GlcNAc(b1-3)Gal(b1-4)[Fuc(a1-3)]GlcNAc
# Summary of the method: as §1
# [8] = target: Fuc(a1-3)[Gal(b1-4)]GlcNAc(b1-4)Gal(b1-4)[Fuc(a1-3)]GlcNAc
# Summary of the method: as §1
# Fuc(a1-4)GlcNAc = target: Fuc(a1-4)GlcNAc
# Summary of the method: as §1
# Fuc(b1-3)GlcNAc = target: Fuc(b1-3)GlcNAc
# Summary of the method: as §1
# Gal(a1-3)Gal = target: Gal(a1-3)Gal
# Summary of the method: as §1
# [9] = target: Gal(a1-3)Gal(b1-4)GlcNAc(b1-2)Man(a1-3)[Gal(a1-3)Gal(b1-4)GlcNAc(b1-2)Man(a1-6)]Man(b1-4)GlcNAc(b1-4)GlcNAc
# Summary of the method: as §1
# [10] = target: Gal(a1-3)Gal(b1-4)[Fuc(a1-3)]GlcNAc
# Summary of the method: as §1
# [11] = target: Gal(a1-3)Gal(b1-4)[Fuc(a1-3)]GlcNAc(b1-2)Man(a1-3)[Gal(a1-3)Gal(b1-4)[Fuc(a1-3)]GlcNAc(b1-2)Man(a1-6)]Man(b1-4)GlcNAc(b1-4)GlcNAc
# Summary of the method: as §1
# [12] = target: Gal(a1-4)Gal(b1-3)GlcNAc(b1-2)Man(a1-3)[Gal(a1-4)Gal(b1-3)GlcNAc(b1-2)Man(a1-6)]Man(b1-4)GlcNAc(b1-4)GlcNAc
# Summary of the method: as §1
# Gal(a1-4)Gal(b1-4)GlcNAc = target: Gal(a1-4)Gal(b1-4)GlcNAc
# Summary of the method: as §1
# [13] = target: Gal(a1-4)Gal(b1-4)GlcNAc(b1-2)Man(a1-3)[Gal(a1-4)Gal(b1-4)GlcNAc(b1-2)Man(a1-6)]Man(b1-4)GlcNAc(b1-4)GlcNAc
# Summary of the method: as §1
# Gal(a1-4)GlcNAc = target: Gal(a1-4)GlcNAc
# Summary of the method: as §1
# Gal(b1-3)GlcNAc(b1-2)Man = target: Gal(b1-3)GlcNAc(b1-2)Man
# Summary of the method: as §1
# [14] = target: Gal(b1-3)GlcNAc(b1-3)Gal(b1-4)Glc
# Summary of the method: as §1
# [15] = target: Gal(b1-3)GlcNAc(b1-3)Gal(b1-4)GlcNAc
# Summary of the method: as §1
# [16] = target: Gal(b1-3)GlcNAc(b1-3)GalNAc
# Summary of the method: as §1
# [17] = target: Gal(b1-3)[GlcNAc(b1-6)]GalNAc
# Summary of the method: as §1
# [18] = target: Gal(b1-4)GlcNAc(b1-3)[Gal(b1-4)GlcNAc(b1-6)]GalNAc
# Summary of the method: as §1
# Gal(b1-4)GlcNAc6P = target: Gal(b1-4)GlcNAc6P
# Summary of the method: as §1
# GalNAc(a1-3)Gal = target: GalNAc(a1-3)Gal
# Summary of the method: as §1
# GalNAc(a1-3)GalNAc = target: GalNAc(a1-3)GalNAc
# Summary of the method: as §1
# [19] = target: GalNAc(a1-3)GalNAc(a1-3)Gal(a1-4)Gal(b1-4)GlcNAc
# Summary of the method: as §1
# [20] = target: GalNAc(b1-3)Gal(a1-6)Gal(b1-4)Glc
# Summary of the method: as §1
# GalNAc(b1-3)GalNAc = target: GalNAc(b1-3)GalNAc
# Summary of the method: as §1
# [21] = target: GalNAc(b1-4)GlcNAc(b1-2)Man
# Summary of the method: as §1
# [22] = target: GlcNAc(a1-3)Gal(b1-4)GlcNAc
# Summary of the method: as §1
# [23] = target: GlcNAc(b1-2)[GlcNAc(b1-6)]Man(a1-6)[GlcNAc(b1-2)Man(a1-3)]Man(b1-4)GlcNAc(b1-4)GlcNAc
# Summary of the method: as §1
# [24] = target: GlcNAc(b1-3)Gal(b1-4)GlcNAc(b1-3)Gal(b1-4)GlcNAc(b1-2)[GlcNAc(b1-3)Gal(b1-4)GlcNAc(b1-3)Gal(b1-4)GlcNAc(b1-6)]Man(a1-6)[GlcNAc(b1-3)Gal(b1-4)GlcNAc(b1-3)Gal(b1-4)GlcNAc(b1-2)Man(a1-3)]Man(b1-4)GlcNAc(b1-4)[Fuc(a1-6)]GlcNAc
# Summary of the method: as §1
# [25] = target: GlcNAc(b1-3)Gal(b1-4)GlcNAc(b1-6)[GlcNAc(b1-3)]Gal(b1-4)GlcNAc
# Summary of the method: as §1
# GlcNAc(b1-3)Man = target: GlcNAc(b1-3)Man
# Summary of the method: as §1
# Kdn(a2-3)Gal(b1-3)GalNAc = target: Kdn(a2-3)Gal(b1-3)GalNAc
# Summary of the method: as §1
# [26] = target: Man(a1-2)Man(a1-3)[Man(a1-2)Man(a1-6)]Man(a1-6)[Man(a1-2)Man(a1-2)Man(a1-3)]Man(b1-4)GlcNAc(b1-4)GlcNAc
# Summary of the method: as §1
# [27] = target: Man(a1-2)Man(a1-6)[Man(a1-3)]Man(a1-6)[Man(a1-2)Man(a1-2)Man(a1-3)]Man(b1-4)GlcNAc(b1-4)GlcNAc
# Summary of the method: as §1
# [28] = target: Man(a1-3)[Man(a1-6)]Man(b1-4)GlcNAc(b1-4)[Fuc(a1-6)]GlcNAc
# Summary of the method: as §1
# [29] = target: Neu5Ac(a2-3)Gal(b1-3)GlcNAc(b1-3)Gal(b1-3)GlcNAc
# Summary of the method: as §1
# [30] = target: Neu5Ac(a2-3)Gal(b1-4)GlcNAc(b1-2)Man(a1-3)[Neu5Ac(a2-3)Gal(b1-4)GlcNAc(b1-2)Man(a1-6)]Man(b1-4)GlcNAc(b1-4)[Fuc(a1-6)]GlcNAc
# Summary of the method: as §1
# [31] = target: Neu5Ac(a2-3)Gal(b1-4)GlcNAc(b1-2)Man(a1-3)[Neu5Ac(a2-6)Gal(b1-4)GlcNAc(b1-2)Man(a1-6)]Man(b1-4)GlcNAc(b1-4)GlcNAc
# Summary of the method: as §1
# [32] = target: Neu5Ac(a2-3)Gal(b1-4)GlcNAc(b1-3)Gal(b1-4)GlcNAc(b1-3)Gal(b1-4)GlcNAc
# Summary of the method: as §1
# [33] = target: Neu5Ac(a2-3)Gal(b1-4)GlcNAc(b1-3)Gal(b1-4)GlcNAc(b1-3)Gal(b1-4)GlcNAc(b1-2)Man(a1-3)[Neu5Ac(a2-3)Gal(b1-4)GlcNAc(b1-3)Gal(b1-4)GlcNAc(b1-3)Gal(b1-4)GlcNAc(b1-2)Man(a1-6)]GalNAc
# Summary of the method: as §1
# [34] = target: Neu5Ac(a2-3)Gal(b1-4)[Fuc(a1-3)]GlcNAc(b1-2)Man
# Summary of the method: as §1
# [35] = target: Neu5Ac(a2-6)Gal(b1-4)GlcNAc(b1-2)Man(a1-6)[Gal(b1-4)GlcNAc(b1-2)Man(a1-3)]Man(b1-4)GlcNAc(b1-4)GlcNAc
# Summary of the method: as §1
# [36] = target: Neu5Ac(a2-6)Gal(b1-4)GlcNAc(b1-3)Gal(b1-4)GlcNAc(b1-6)[Gal(b1-3)]GalNAc
# Summary of the method: as §1
# [37] = target: Neu5Ac(a2-6)Gal(b1-4)GlcNAc(b1-3)GalNAc
# Summary of the method: as §1
# [38] = target: Neu5Ac(a2-6)GalNAc(b1-4)GlcNAc6S
# Summary of the method: as §1
# [39] = target: Neu5Gc(a2-3)Gal(b1-3)GlcNAc
# Summary of the method: as §1
# [40] = target: Neu5Gc(a2-3)Gal(b1-4)[Fuc(a1-3)]GlcNAc
# Summary of the method: as §1
# [41] = target: Neu5Gc(b2-6)Gal(b1-4)GlcNAc
# Summary of the method: as §1
binder,measurement,setting,value
B1,glycan array binding signal (z-score),[1],-0.242
same,glycan array binding signal (z-score),[2],0.367
same,glycan array binding signal (z-score),[3],-0.216
same,glycan array binding signal (z-score),[4],7.04
same,glycan array binding signal (z-score),[5],-0.16
same,glycan array binding signal (z-score),[6],-0.232
same,glycan array binding signal (z-score),[7],-0.188
same,glycan array binding signal (z-score),[8],-0.311
same,glycan array binding signal (z-score),Fuc(a1-4)GlcNAc,-0.215
same,glycan array binding signal (z-score),Fuc(b1-3)GlcNAc,-0.236
same,glycan array binding signal (z-score),Gal(a1-3)Gal,0.597
same,glycan array binding signal (z-score),[9],5.7
same,glycan array binding signal (z-score),[10],3.4
same,glycan array binding signal (z-score),[11],0.283
same,glycan array binding signal (z-score),[12],9.69
same,glycan array binding signal (z-score),Gal(a1-4)Gal(b1-4)GlcNAc,1.82
same,glycan array binding signal (z-score),[13],3.15
same,glycan array binding signal (z-score),Gal(a1-4)GlcNAc,4.53
same,glycan array binding signal (z-score),Gal(b1-3)GlcNAc(b1-2)Man,-0.124
same,glycan array binding signal (z-score),[14],-0.194
same,glycan array binding signal (z-score),[15],-0.226
same,glycan array binding signal (z-score),[16],-0.203
same,glycan array binding signal (z-score),[17],-0.102
same,glycan array binding signal (z-score),[18],-0.312
same,glycan array binding signal (z-score),Gal(b1-4)GlcNAc6P,-0.178
same,glycan array binding signal (z-score),GalNAc(a1-3)Gal,6.1
same,glycan array binding signal (z-score),GalNAc(a1-3)GalNAc,2.08
same,glycan array binding signal (z-score),[19],1.85
same,glycan array binding signal (z-score),[20],-0.191
same,glycan array binding signal (z-score),GalNAc(b1-3)GalNAc,-0.272
same,glycan array binding signal (z-score),[21],-0.143
same,glycan array binding signal (z-score),[22],-0.199
same,glycan array binding signal (z-score),[23],-0.121
same,glycan array binding signal (z-score),[24],0.036
same,glycan array binding signal (z-score),[25],-0.255
same,glycan array binding signal (z-score),GlcNAc(b1-3)Man,-0.193
same,glycan array binding signal (z-score),Kdn(a2-3)Gal(b1-3)GalNAc,-0.069
same,glycan array binding signal (z-score),[26],-0.033
same,glycan array binding signal (z-score),[27],-0.302
same,glycan array binding signal (z-score),[28],-0.305
same,glycan array binding signal (z-score),[29],-0.152
same,glycan array binding signal (z-score),[30],-0.283
same,glycan array binding signal (z-score),[31],-0.197
same,glycan array binding signal (z-score),[32],-0.261
same,glycan array binding signal (z-score),[33],2.34
same,glycan array binding signal (z-score),[34],-0.227
same,glycan array binding signal (z-score),[35],0.106
same,glycan array binding signal (z-score),[36],-0.048
same,glycan array binding signal (z-score),[37],-0.128
same,glycan array binding signal (z-score),[38],-0.271
same,glycan array binding signal (z-score),[39],-0.164
same,glycan array binding signal (z-score),[40],-0.153
same,glycan array binding signal (z-score),[41],-0.099
